Consider 40 sequences from the supplement of paper PMC6555819.

One assay deals with PPARg:RXRa DBDmut IVT, anti-RXR (DBD mutation: RXRa K156A/R161A, NR concentration 270 nM, RXRa partner concentration 90 nM). The experiment in a line: PBM binding z-score (relative to random genomic background probes); higher = stronger binding; sequences stand for … in GC…GCGATTGACAGCGTAGAATGAAGG
The procedure, abridged: (§1)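 On custom Agilent 4×180K arrays, double-stranded probes with 34-nt variable regions carried direct-repeat seeds, single-nucleotide variants, half-site ablations or random human genomic background. Ligand-free nuclear receptor dimers were applied for 1 h, and binding was read with antibodies against each partner (one per run). Binding z-scores come from regression-normalized fluorescence, with the random background probes as reference.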
GCAGACAGGTGAAACGCAGATAACTCAGGGTGGC registered a PBM binding z-score of 1.09.
Same read-out and setting: to AGAATGAGGTTAAGATCACGGAAACAGAATACAT belongs 3.1; to ATCGAAAGGTCGTAGGTGAGTATACCCACCCGAA, -0.212; to CCTATTAGTCGACCATAAGGGCAACCGAAGCTCG, 0.311.
Same read-out and setting: to ACAGACAGGTGATGGAGGTAACTCAGGCTATCAT belongs 0.108.
The same measure, in the same setting: to TCTAGCAGGCCAGAGGGTCACTCCAGAGGTACGG belongs 0.669; to AGAACTAGGGCACGCTGAGTTGATAGCAGAGTAG, 8.03; to CGTCAAAGTTCAAGGTAACTTAACAGAAAGCAGC, 0.535.
Regarding CCTAGCAGGCCAAACTGGGTCACTCAAGGCTTGA, the PBM binding z-score was found to be 4.11.
TAAATGAGGTTATAAGATCAGGGAACGTTGCAAA gave a PBM binding z-score of 2.84.
In turn, CCTACTGGGCCACGAAAGGTCATTAATTCAGTGA gave a PBM binding z-score of 5.58.
For GCTGCTAGGTCAACTGATGGACAGCTAAAGCTCG, the PBM binding z-score was 4.96.
Still for that read-out and setting: to AATCGGAGGACAAAGGTCAGAGCTACGCCAGTGA belongs 0.506; to TCGAGTAGGTTAGTCGGGGCATTCAGCCAACATA, 2.04; to TCATATAGGTAAACAGGTGAAATTCCGTAAGTTA, 4.59.
Still for that read-out and setting: to CGAACTAGGTCATCCAGGACAGTGAGTACATTGA belongs 8.47; to ATACCAAGGTGATCGTGAGGTCGCTGATACTAAC, 0.629; to TCGAGTAGGTTCGTCGGGGCATTCAGCCAACATA, 0.771.
On the same count and under the same terms, to TAGCCTAGGTCAGATAGGGCCAGTATACGCTATA belongs 0.509; to CAAACTAGGTCACCGGAAGGTCACAGTCCGCATG, 8.58; to CACACTAGGTCAAGGTCAAAGTCGGTTTGTGCCA, 7.8.
In turn, ACTATTAGTTGAGACGAGGGCAACCAATAGGTTG came in with a PBM binding z-score of 0.183.
Same read-out and setting: to ATATGTAGGGTAGCTGGGGTCATTCAGACTAGGC belongs 5.27.
Still for that read-out and setting: to CCGAGTAGGATATGGGGCATTCAGGCAACGGTGA belongs 2.05; to ATCGACAGGTCGTGAGGTGAGTATACAGAAAGGC, -0.42; to GCGTCTGGGGCATCAGCAGGTTACCATAACTTAA, 2.39.
Same read-out and setting: to CCGACTGGGGCAAGGCTACCATAACGCACAGCCA belongs 2.56; to CAAACTAGGTCACCGGTAGGTCAAAGTCCGCATG, 8.32.
As to TCTTGTAGATCAGCAGTTTAAGAAAGCTGGCCAA, the PBM binding z-score is 1.44.
On to CAGCCTAGGTCAGGCCCAGTATAGGAGGAACGTT, for which the PBM binding z-score came out at 0.76.
Still for that read-out and setting: to ATATATAGGTTAGCTGGGGTCATTCAGACTAGGC belongs 6.82; to GCTTACGGTTCAAAGGTTATAGCATGAATAGAAT, -0.685; to AGAATGAGGTTACCGAAGATCAGGGAAACGCTTG, 3.97.
On the same count and under the same terms, to AGAATGAGGTTATCCGTAGATCAGGGAAGAAAGT belongs 3.68.
The same measure, in the same setting: to TGAATGAGGTTAAAGATCAGGGAACGTGGCGTCG belongs 2.04.
In the case of AGAATGAGGGTATTAAGATCAGGGAATTGCGGTC, the PBM binding z-score is 1.71.
The same measure, in the same setting: to CTACCAACGTGAACAAGGTCGTTGATTACTATTC belongs 0.278; to ACTAGTCGGTCAGCTGAGGTCACACACAATTCGG, 3.9; to CCTTGGAGGACAGAAGGTCAGAGCTGTCCGCTTT, 0.658.
On the same count and under the same terms, to TGTCAAGGTTCAAAGGTAACGTAAGTATCCACAC belongs -0.0297.

The next assay deals with PPARg:RXRa IVT, anti-PPARg (NR concentration 270 nM, RXRa partner concentration 90 nM). The assay is described as above. The procedure, abridged: as §1
Sequence GCAGACAGGTGAAACGCAGATAACTCAGGGTGGC registered a PBM binding z-score of 0.225.
Take AGAATGAGGTTAAGATCACGGAAACAGAATACAT: the PBM binding z-score worked out at 2.73.
Still for that read-out and setting: to ATCGAAAGGTCGTAGGTGAGTATACCCACCCGAA belongs 2.34.
Still for that read-out and setting: to CCTATTAGTCGACCATAAGGGCAACCGAAGCTCG belongs -0.00504; to ACAGACAGGTGATGGAGGTAACTCAGGCTATCAT, 0.744; to TCTAGCAGGCCAGAGGGTCACTCCAGAGGTACGG, 0.586.
On the same count and under the same terms, to AGAACTAGGGCACGCTGAGTTGATAGCAGAGTAG belongs 7.98; to CGTCAAAGTTCAAGGTAACTTAACAGAAAGCAGC, 1.52.
CCTAGCAGGCCAAACTGGGTCACTCAAGGCTTGA gave a PBM binding z-score of 4.34.
The same measure, in the same setting: to TAAATGAGGTTATAAGATCAGGGAACGTTGCAAA belongs 2.73; to CCTACTGGGCCACGAAAGGTCATTAATTCAGTGA, 5.87; to GCTGCTAGGTCAACTGATGGACAGCTAAAGCTCG, 4.05.
Same read-out and setting: to AATCGGAGGACAAAGGTCAGAGCTACGCCAGTGA belongs 4.15; to TCGAGTAGGTTAGTCGGGGCATTCAGCCAACATA, 1.69.
Still for that read-out and setting: to TCATATAGGTAAACAGGTGAAATTCCGTAAGTTA belongs 4.41.
Turning to CGAACTAGGTCATCCAGGACAGTGAGTACATTGA, the PBM binding z-score amounted to 8.31.
Same read-out and setting: to ATACCAAGGTGATCGTGAGGTCGCTGATACTAAC belongs 1.43; to TCGAGTAGGTTCGTCGGGGCATTCAGCCAACATA, -0.0233; to TAGCCTAGGTCAGATAGGGCCAGTATACGCTATA, 1.38.
On the same count and under the same terms, to CAAACTAGGTCACCGGAAGGTCACAGTCCGCATG belongs 9.08.
The sequence CACACTAGGTCAAGGTCAAAGTCGGTTTGTGCCA yielded a PBM binding z-score of 8.02.
Still for that read-out and setting: to ACTATTAGTTGAGACGAGGGCAACCAATAGGTTG belongs 0.992; to ATATGTAGGGTAGCTGGGGTCATTCAGACTAGGC, 5.46; to CCGAGTAGGATATGGGGCATTCAGGCAACGGTGA, 2.81.
The same measure, in the same setting: to ATCGACAGGTCGTGAGGTGAGTATACAGAAAGGC belongs 0.86; to GCGTCTGGGGCATCAGCAGGTTACCATAACTTAA, 1.72.
Still for that read-out and setting: to CCGACTGGGGCAAGGCTACCATAACGCACAGCCA belongs 2.89; to CAAACTAGGTCACCGGTAGGTCAAAGTCCGCATG, 9.19.
As for TCTTGTAGATCAGCAGTTTAAGAAAGCTGGCCAA, the PBM binding z-score amounted to 0.0506.
Same read-out and setting: to CAGCCTAGGTCAGGCCCAGTATAGGAGGAACGTT belongs 1.39; to ATATATAGGTTAGCTGGGGTCATTCAGACTAGGC, 5.96; to GCTTACGGTTCAAAGGTTATAGCATGAATAGAAT, 0.999.
Take AGAATGAGGTTACCGAAGATCAGGGAAACGCTTG: the PBM binding z-score is 3.55.
Consider AGAATGAGGTTATCCGTAGATCAGGGAAGAAAGT, for which the PBM binding z-score worked out at 2.42.
Still for that read-out and setting: to TGAATGAGGTTAAAGATCAGGGAACGTGGCGTCG belongs 3.27; to AGAATGAGGGTATTAAGATCAGGGAATTGCGGTC, 0.923; to CTACCAACGTGAACAAGGTCGTTGATTACTATTC, 0.249.
ACTAGTCGGTCAGCTGAGGTCACACACAATTCGG displayed a PBM binding z-score of 3.98.
The same measure, in the same setting: to CCTTGGAGGACAGAAGGTCAGAGCTGTCCGCTTT belongs 1.17; to TGTCAAGGTTCAAAGGTAACGTAAGTATCCACAC, 3.17.
